Potency and affinity values are given separately. The source made the active and inactive calls.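 Rule for the calls: active = compounds lowering the cell viability signal, with fitted half-maximal dose at most ten times the top valid dose; inconclusive = flat partial drop of 30 to 70 percent, or poor fit; inactive = flat near zero, weak potency, or rising signal.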
experiment: mammalian cell toxicity, NIH-3T3 fibroblasts, dose response, cytotoxicity control for reversing antifungal drug resistance, Alamar Blue, dry powder, set 3 (AID 488933); settings: NIH-3T3 viability with fluconazole, 48 h; series mostly up to 26 µM; activity change, negative = toxicity: at the top concentration

Structure (SMILES)	activity change, negative = toxicity
O=C(c1ccc(Cl)cc1)N1CCN(c2ccc(C(F)(F)F)cn2)CC1	-0.994% (inactive)
Cc1ccc(N2CCN(C(=O)c3ccc(Cl)cc3)CC2)nn1	0.652% (inactive)
COCCC(=O)N1CCN(c2ccccn2)CC1	2.82% (inactive)
Cc1ccc(C(=O)N2CCN(c3ccccn3)CC2)cc1	7.48% (inactive)
O=C(c1cccc(Cl)c1)N1CCN(c2ccccn2)CC1	1.16% (inactive)
O=C(c1ccc(Cl)cc1)N1CCN(c2nc3ccccc3o2)CC1	0.918% (inactive)
COc1cccnc1N1CCN(C(=O)c2ccc(Cl)cc2)CC1	7.07% (inactive)
O=C(c1ccccc1Cl)N1CCN(c2ccccn2)CC1	6.83% (inactive)
Cc1ccc(N2CCN(C(=O)c3ccc(Cl)cc3)CC2)nc1	-4.89% (inactive)
N#Cc1ccc(C(=O)N2CCN(c3ccccn3)CC2)cc1	3.01% (inactive)
O=C(c1ccc(Cl)cc1)N1CCN(c2nc3ccccc3s2)CC1	-2.51% (inactive)
c1ccc(N2CCNCC2)nc1	6.03% (inactive)
CC(C)C(=O)N1CCN(c2ccnc3cc(Cl)ccc23)CC1	11.1% (inactive)
O=C(c1ccc(Cl)cc1)N1CCN(c2cccc(C(F)(F)F)n2)CC1	4.33% (inactive)
O=C(c1ccc(F)cc1)N1CCN(c2ccccn2)CC1	6.84% (inactive)
COc1ccc(C(=O)N2CCN(c3ccccn3)CC2)cc1	-1.51% (inactive)
O=C(c1ccc(Cl)cc1)N1CCN(c2cnccn2)CC1	5.64% (inactive)
O=C(c1ccc(Cl)cc1)N1CCN(c2ncccn2)CC1	-2.51% (inactive)
Cn1ccnc1N1CCN(C(=O)c2ccc(Cl)cc2)CC1	-3.06% (inactive)
N#Cc1cccnc1N1CCN(C(=O)c2ccc(Cl)cc2)CC1	-3.83% (inactive)
O=C(c1ccc(Cl)cc1)N1CCN(c2nccs2)CC1	-5.96% (inactive)
Cc1ccnc(N2CCN(C(=O)c3ccc(Cl)cc3)CC2)c1	-3.82% (inactive)
Cc1cccc(N2CCN(C(=O)c3ccc(Cl)cc3)CC2)n1	-5.38% (inactive)
CCCCC(=O)N1CCN(c2ccccn2)CC1	-1.2% (inactive)
O=C(c1ccc(Cl)cc1)N1CCN(c2ncccc2C(F)(F)F)CC1	1.94% (inactive)
O=C(C1CCCCC1)N1CCN(c2ccccn2)CC1	-4.51% (inactive)
CC(C)C(=O)N1CCN(c2ccccn2)CC1	9.72% (inactive)

From PubChem BioAssay AID488933 (Broad Institute, 2010)
